# Source: PubChem BioAssay
# mut p53 SMM: binds human mutant p53 on microarray. small molecule microarray binding, anti-GST fluorescence. calls only. 0.4% of 17,000 active. AID 624136;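 active = compounds whose four printed spots each glow above background more than chance allows, each with a p-value under 7%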
# c-Myc SMM: binders of human c-Myc. P01106. small molecule microarray, His-c-Myc binding, anti-His fluorescence. AID 624141. 1.5% of 17,000 active. calls only;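 active = spot fluorescence over background with P-value below 7% in all four replicate spots, showing protein binding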;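 also: score is binary with 100 for all four spots passing and 0 otherwise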
# mut p53 react: restores mutant p53 pathway signaling in SW480 cells | AID 624151 | SW480 PUMA-promoter luciferase, p53 mutant reactivation | activation, % at 9.98 µM | 1.5% of 28,000 active; in the data active = activation above about 52%
# NFkB binder: binds human NF-kappa-B p105 on microarray; calls only; P19838; 1.3% of 17,000 active; Small molecule microarray, anti-His fluorescence binding;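 active = spot fluorescence over background significantly raised, with a chance value under 7% in all four replicate spots of the compound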;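 also: probe protein is his-tagged human p50 processed subunit at 1 µg/ml; raw spot fluorescence signals with no normalization applied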
# Target sequence (P19838 1-433 limits assumed): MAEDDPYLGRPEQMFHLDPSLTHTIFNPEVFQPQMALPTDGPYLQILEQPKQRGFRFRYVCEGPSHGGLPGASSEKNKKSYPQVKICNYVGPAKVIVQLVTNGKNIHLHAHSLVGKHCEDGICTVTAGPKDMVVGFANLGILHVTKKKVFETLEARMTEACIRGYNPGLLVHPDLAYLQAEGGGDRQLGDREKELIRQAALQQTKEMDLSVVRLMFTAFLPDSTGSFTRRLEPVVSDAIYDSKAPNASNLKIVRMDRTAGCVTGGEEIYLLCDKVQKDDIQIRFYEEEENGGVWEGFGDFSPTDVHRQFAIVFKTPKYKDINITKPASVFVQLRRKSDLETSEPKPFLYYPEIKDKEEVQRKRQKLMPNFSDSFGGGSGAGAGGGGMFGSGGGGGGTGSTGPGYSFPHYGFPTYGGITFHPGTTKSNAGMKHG
# STAT3 binder: binds human STAT3 on microarray; Small molecule microarray, His-STAT3 binding, anti-His fluorescence; calls only; 0.2% of 17,000 active; P40763; AID 624138;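 active = compounds whose four printed spots each show fluorescence over background unusually high for their array block, chance value under 7%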
# Numbers without * were called inactive; i = inactive; nt = no result given; + = active, no number. Sampled rows, rich in hits. Any-hit rate of the full collection: about 2.6%.
SMILES,mut p53 SMM,c-Myc SMM,mut p53 react,NFkB binder,STAT3 binder
C[C@@H]1CCCCO[C@@H](CN(C)Cc2ccccc2)[C@H](C)CN([C@@H](C)CO)C(=O)c2cc(NC(=O)CCCN(C)C)ccc2O1,i,i,-4,i,i
COc1ccccc1C(=O)n1nc(-c2ccccc2)nc1NCc1ccco1,i,i,23,i,i
COc1cccc(OCC(=O)Nc2ccccc2[N+](=O)[O-])c1,nt,nt,49,nt,nt
O=C(NCc1ccccn1)C(=O)Nc1ccc(Cl)c(Cl)c1,nt,nt,58*,nt,nt
C[C@@H]1CN([C@@H](C)CO)C(=O)c2cc(NC(=O)c3ccncc3)ccc2O[C@@H](C)CCCCO[C@@H]1CN(C)C(=O)CCC(F)(F)F,i,i,1,+,i
CCc1cccc(OCC(=O)Nc2cccc(-c3nnc(-c4ccccc4)o3)c2)c1,nt,nt,98*,nt,nt
C#C[C@]1(O)CC[C@H]2[C@@H]3CCC4=Cc5oncc5C[C@]4(C)[C@H]3CC[C@@]21C,nt,+,nt,i,i
Cc1ccc2c(c1)c1c(n2CC(O)CO)C(=O)CCC1 (stereo not drawn),i,i,-12,i,i
C[C@H](CO)N1C[C@H](C)[C@H](CN(C)S(=O)(=O)c2ccccc2)Oc2ncc(C#Cc3ccc(C(F)(F)F)cc3)cc2C1=O,i,+,-25,i,i
O=C(CSc1nnc(-c2ccncc2)o1)Nc1ccccc1,nt,nt,31,nt,nt
Cc1ccc(S(=O)(=O)NC(Cc2c[nH]c3ccccc23)C(=O)O)cc1 (stereo not drawn),i,i,-5,i,i
N/C(=N\O)c1ccc(N2CCN(c3ncccc3C(F)(F)F)CC2)nc1,nt,nt,142*,nt,nt
Cc1ccc(-c2cn3c4ccccc4nc3n2CCN2CCOCC2)cc1,nt,nt,-5,nt,nt
CC(C)Oc1ccc2c(=O)c3cc(C(=O)O)ccc3oc2c1,i,i,71*,i,i
CC(C)NC(=O)N(C)C[C@@H]1OCCCC[C@@H](C)Oc2ccc(NC(=O)c3ccncc3)cc2C(=O)N([C@H](C)CO)C[C@H]1C,i,+,-5,+,i
COc1ccc2[nH]c3c(OC)ncnc3c2c1,nt,nt,81*,nt,nt
CC(=O)c1ccc(NC(=O)CSc2nc(-c3ccccc3)c(C#N)c(=O)[nH]2)cc1,nt,nt,59*,nt,nt
COc1ccc(CCNC(=O)c2cc3cc(Br)cc(OC)c3oc2=O)cc1OC,nt,nt,-4,nt,nt
COc1ccc(C(=O)Nc2sc3c(c2C(=O)Nc2cccc(OC)c2)CCC3)cc1,nt,nt,71*,nt,nt
COc1ccc(OCC(O)Cn2cnc3ccccc32)cc1 (stereo not drawn),nt,nt,11,nt,nt
COc1c(Cl)cc(Cl)cc1CNCCNCC(C)O (stereo not drawn),+,i,19,i,+
Cc1cccc(OCCCn2c(CO)nc3ccccc32)c1,nt,nt,25,nt,nt
c1csc(-c2nn3c(C4COc5ccccc5O4)nnc3s2)c1 (stereo not drawn),nt,nt,68*,nt,nt
CN(C)CCCNc1oc(-c2ccccc2F)nc1C#N,i,+,13,i,i
COc1ccc(CN(C)C[C@@H]2Oc3ccc(NC(=O)Nc4ccc(OC)cc4)cc3CC(=O)N([C@@H](C)CO)C[C@@H]2C)cc1,i,i,-1,i,i
SMILES,mut p53 SMM,c-Myc SMM,mut p53 react,NFkB binder,STAT3 binder
C[C@@H]1CN([C@H](C)CO)C(=O)c2cc(NC(=O)CCC(F)(F)F)ccc2O[C@@H](C)CCCCO[C@H]1CN(C)C(=O)CCC(F)(F)F,i,+,2,+,i
COc1ccc(OCC(=O)Nc2ccc(-c3nc4ccccc4s3)c(Cl)c2)cc1,i,i,-10,i,i
COc1ccc(NC(=O)CSc2nc3ccccc3o2)c([N+](=O)[O-])c1,i,i,69*,i,i
COc1c(O)c(C(=O)CCc2ccccc2)c(OC)c(OC)c1OC,i,i,9,i,i
C[C@H](CO)N1C[C@H](C)[C@@H](CN(C)C(=O)CCC(F)(F)F)OCCCC[C@H](C)Oc2ccc(NS(C)(=O)=O)cc2C1=O,i,+,8,+,i
C[C@@H]1CCCCO[C@H](CN(C)C(=O)CCC(F)(F)F)[C@@H](C)CN([C@H](C)CO)C(=O)c2cc(NS(=O)(=O)c3cccs3)ccc2O1,i,i,-5,i,i
COc1ccc(NC(=O)C(C)Oc2ccccc2)c([N+](=O)[O-])c1 (stereo not drawn),nt,nt,86*,nt,nt
COC(=O)c1ccccc1NC(=O)COc1ccccc1F,i,i,43,i,i
COCCNC(=S)Nc1nc(OC)cc(OC)n1,i,+,-10,i,i
O=C(NCC1CCCO1)C1CC(c2ccccc2O)=NO1 (stereo not drawn),nt,nt,12,nt,nt
O=C1O[C@@H](c2ccccc2)[C@@H](c2ccccc2)N2[C@@H](c3ccccc3OCCO)[C@]3(C(=O)Nc4ccc(C#CC5=CCCCC5)cc43)[C@@H](C(=O)N3CCCCCCC3)[C@H]12,i,i,nt,i,i
C[C@H]1CN([C@@H](C)CO)C(=O)c2cccc(NC(=O)Nc3ccc(C(F)(F)F)cc3)c2O[C@@H]1CN(C)CC1CC1,i,i,5,i,+
COc1cccc(NC(=O)CSc2nc(N)c(-c3ccccc3)c(=O)[nH]2)c1,i,i,-2,i,i
C=CCOC(=O)[C@@H]1[C@H]2C(=O)O[C@H](c3ccccc3)[C@H](c3ccccc3)N2[C@H](c2ccc(OCCOC(=O)[C@@H]3C[C@@H]4C(=O)N[C@@H](Cc5ccccc5)C(=O)N4[C@@H]3c3cccc(OCCO)c3)cc2)[C@@]12C(=O)Nc1ccc(I)cc12,i,i,nt,+,i
COc1cccc(OCc2nc(-c3ccccc3)no2)c1,i,i,112*,i,i
